Assay outcomes from PubChem BioAssay.
Only a selection was taken, and hits are over-represented in it overall.
TTR transcr act: increases transthyretin transcription | hit rate 1.3% among 92,000 | SH-SY5Y TTR promoter Gaussia luciferase, luminescence; 100% = recombinant luciferase protein wells | AID 1117267 | activation, % at 16.7 µM;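 active = activation above the mean of all tested compounds plus 3 SD, cut at about 9.5% in these data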;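 note: cells exposed to compounds for one day before reading; 0% = median of all test compound wells on the plate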
HuH7 TTR inh: HuH7 TTR transcription inhibition, counter-screen; AID 1117279; HuH7 TTR promoter-Gaussia luciferase reporter, luminescence; inhibition, % at 16.7 µM; shares compounds with TTR transcr act; hit rate 4% among 1,100;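 active = average inhibition above the solvent-only control wells' mean plus 3 SD, cut at about 15% in these data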;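 note: 0% = cells with DMSO only and 100% = cells with inhibitor control FD; inhibitors lower well luminescence so higher value means more inhibition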
TTR up confirm: human TTR transcription activation, confirmation; shares compounds with TTR transcr act; SHSY5Y TTR promoter Gaussia luciferase, luminescence; 100% = purified Lucia enzyme wells, no cells; activation, % at 16.7 µM; 1,100 tested, under 10 active;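 active = mean activation above a set limit taken from the earlier primary screen, cut at about 11% in these data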;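 note: 0% = DMSO-treated cells and 100% = recombinant Lucia luciferase without cells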
* marks the source's active call; other numbers are inactive results.

SMILES | TTR transcr act | others
COc1cccc(NC(=O)COC(=O)c2c3c(nc4ccccc24)CCC(C)C3)c1 (stereo not given) | 11* | HuH7 TTR inh=-3;TTR up confirm=0
NCCC(=O)Nc1ccc(Cl)cc1C(=O)c1ccc[nH]1 | 3
CC1CCN(c2ncccc2C(=O)O)CC1 | 2
Cc1cc(-c2ccccc2)nc(Oc2ccc(C(C)(C)C)cc2)c1S(C)(=O)=O | -2
CCCN1Cc2cccc(C(=O)Nc3ccc(-c4nc5ccccc5[nH]4)cc3)c2C1=O | -2
Cc1nn(-c2ccccc2)c(Cl)c1C(=O)NCC(C)C | 8
CCOC(=O)[C@]12CCCC=C1N(CCCOC)C(=O)[C@@H]2CC(=O)NCCCCc1ccccc1 | -1
C[C@H]1[C@@H](OC(=O)Nc2cccc(C(F)(F)F)c2)CC[C@@]23CCCN2C(=O)CCC[C@@H]13 | -1
Cc1ccccc1NC(=O)CCCSc1nc2ccccc2s1 | 12* | HuH7 TTR inh=-16;TTR up confirm=0
CCOC(=O)c1cc2cc(OC)ccc2n1C1CCN(CCc2ccccc2)CC1 | 1
CCn1c(SCC(=O)Nc2ccc(C)cc2)nnc1-c1ccccn1 | 0
CC(C)CC(N)C(=O)OCc1ccc([N+](=O)[O-])cc1 (stereo not given) | 2
O=C(NCCc1ccccc1)OCc1cn(-c2ccc(Cl)cc2)nn1 | -1
NC(=O)c1oc2ccccc2c1NC(=O)c1nc2ccccc2s1 | -1
Cc1nnc(SCC(=O)NC23CC4CC(CC(C4)C2)C3)s1 | 2
O=C(O)CCc1nn2cc(-c3ccccc3)nc2[nH]c1=O | -1
Cc1ccc(NC(=S)Nc2cc(C)on2)cc1 | 1
CCOC(=O)c1sc(N(Cc2ccccc2)C(=O)CCl)nc1C | -1
COCCCNC(=O)C[C@H]1C(=O)N(Cc2ccc(OC)cc2)C2=CCCCC[C@@]21C(=O)OC | 7
O=C(Nc1ccc(F)cc1)Nc1nc2ncccn2c1-c1ccc(F)cc1 | -2
CCN(CC)S(=O)(=O)c1ccc2c(c1)nc(CCC(=O)Nc1ccc(N3CCOCC3)cc1)n2C | -1
Cc1cccc(C)c1OCc1cccc(C2Nc3ccccc3C(=O)N2Cc2ccco2)c1 (stereo not given) | -1
C#CCNC(=O)C[C@H]1C[C@@]2(C(=O)OC)C(=C[C@H](C3CCCC3)O[C@@H]2C)N(Cc2cccc3ccccc23)C1=O | -2
CCC(=O)N(C)C[C@H]1Oc2cc(Br)ccc2S(=O)(=O)N([C@@H](C)CO)C[C@H]1C | 15* | HuH7 TTR inh=-11;TTR up confirm=0
CNC12CCc3cc(OC)c(OC)c(c31)-c1cc3c(cc1C2)OCO3 (stereo not given) | 0
SMILES | TTR transcr act | others
CC(C)c1ccccc1NC(=O)[C@@H]1CCCN1S(=O)(=O)c1cccc2cccnc12 | 0
Cc1c(C(=O)N2CCN(c3cccc(Cl)c3)CC2)cccc1[N+](=O)[O-] | 1
COC(=O)C1CN(Cc2ccccc2)CCS(=O)(=O)N1Cc1cn(Cc2ccccc2Br)nn1 (stereo not given) | -1
Cc1nc2sc(C(c3cccc(F)c3)N3CCCCC3)c(O)n2n1 (stereo not given) | 10* | HuH7 TTR inh=-3;TTR up confirm=0
Cc1ccc2c(c1)C1CS(=O)(=O)N(Cc3ccccc3)C(=O)N1C2 (stereo not given) | 1
CCOC(=O)[C@H]1[C@H]2COc3ccc(Br)cc3[C@@H]2N2C(=O)c3cc(F)c(F)cc3NC(=O)[C@@]12C | -2
COc1ccc(Cl)cc1NC(=O)CN(C)C(=O)c1cccc2cccnc12 | 3
O=C(Nc1ccc(N2C(=O)CC(c3ccccc3)C2=O)c(Cl)c1)c1ccccn1 (stereo not given) | 38* | HuH7 TTR inh=-4;TTR up confirm=1
CCOC(=O)Nc1nc(-c2ccccc2)c(C(=O)c2ccc(Cl)cc2)s1 | 11* | HuH7 TTR inh=23*;TTR up confirm=0
COc1cccc(C2CC(=O)Nc3cc(OC)c(OC)c(OC)c32)c1OC (stereo not given) | 16*
O=C(c1ccccc1)c1ccc(C(=O)N2CCOCC2)cc1 | 7
Cc1ccnc(N2CCC(C(=O)Nc3ccc4c(c3)OCCO4)CC2)n1 | -3
Cn1nc(C(=O)Nc2nc3ccccc3[nH]2)ccc1=O | 6
CCC[C@H]1[C@@H](OC(=O)NCc2ccc(Cl)c(Cl)c2)CC[C@@]23CCCN2C(=O)CCC[C@@H]13 | -3
CC1(C)C=Cc2ccc(O)c(C(=O)/C=C/c3ccccc3)c2O1 | 0
OC(c1ccccc1)(c1ccccc1)c1cnc2ccccn12 | -1
CN(N=Nc1cccc([N+](=O)[O-])c1)c1cccc([N+](=O)[O-])c1 | 20* | HuH7 TTR inh=-8;TTR up confirm=-1
Cc1cc(C)c(C)c(OCC(=O)O/N=C(\N)c2cccnc2)c1 | -1
CCCC1CCC2(CC1)CCC2OC(=S)NCc1cccc(F)c1 (stereo not given) | 0
O=C(O)c1ccc(/C=N/NC(=O)c2ccc(NS(=O)(=O)c3cccs3)cc2)cc1 | 4
CCOC(=O)[C@@]12CCC3=C1N(CCC3)C(=O)[C@H](CC(=O)NCC1CCCCC1)C2 | 2
CCC[C@H]1[C@@H](N(C)CC2CCCCC2)CC[C@@]23CCCN2C(=O)CCC[C@@H]13 | -1
CCc1ccc(S(=O)(=O)n2c(C)nc3ccccc32)cc1 | 3
COc1ccc(OC)c(NC(=O)CSCC(=O)O)c1 | 23*
CSCc1c(C(=O)Nc2ccc(N3CCOCC3)cc2)oc2ccccc12 | 14* | HuH7 TTR inh=-12;TTR up confirm=0
SMILES | TTR transcr act | others
O=[N+]([O-])c1ncccc1OCCOc1ccc(Cl)cc1Cl | 0
Cc1noc(C)c1COC(=O)c1cc(=O)[nH]c2ccccc12 | 31* | HuH7 TTR inh=-17;TTR up confirm=0
COc1cccc(NC(=O)CSc2nc3ccccc3c(=O)n2CCCC(=O)NCC2CCCO2)c1 (stereo not given) | 0
O=C(NCC1CCCO1)c1ccc2c(=O)n(Cc3ccc(Cl)cc3)c(=S)[nH]c2c1 (stereo not given) | 0
Cc1cccc(Oc2ccc(C(=O)NC3CCSC3=O)cn2)c1C (stereo not given) | 14* | HuH7 TTR inh=-2;TTR up confirm=-1
C[C@H]1CN([C@@H](C)CO)C(=O)CCCn2cc(nn2)CO[C@@H]1CN(C)S(=O)(=O)c1cn(C)cn1 | 0
CC(=O)c1sc(-c2ccccc2)cc1NS(=O)(=O)c1ccccc1 | 1
CC1CNC(=S)N(c2ccccc2)C1=O (stereo not given) | 0
Cn1ccsc1=NC(=O)c1ccccc1OC(F)F | 1
O=C1CCC[C@H]2C[C@H](NCc3ccccc3F)CC[C@]23CCCN13 | 0
CCOC(=O)c1c(-c2ccc(F)cc2)csc1NC(=O)CCN1CCOCC1 | 2
CCC(=O)OCCCN1CCC2(CCCCC2)C1=O | 0
